The values that follow come from PubChem BioAssay (NCATS).

Assay [1] can be described thus: Cell Viability - HepG2 (AID 433; calls by dose curve;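 further: potency means the concentration at half of the fitted maximal effect; cells exposed to compound for 40 hours; potency for ATP loss meaning cytotoxicity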). The note with it: qHTS. The gist of the method: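 HepG2 hepatocellular carcinoma cells (1500/well) were treated with compounds for 40 h at 37 °C in complete medium; intracellular ATP was read by CellTiter-Glo luminescence. Data were normalized to DMSO and 100 uM tamoxifen, and AC50 came from Hill fits.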
On the technique in general: qHTS replaces the single test concentration by a dilution series.

A short description of assay [2]: Cell Viability - Mesenchymal (AID 546).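 Further: cells exposed to compound for 40 hours before reading.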 The note with it: mesenchymal cells viability, qHTS; activity change, negative = cytotoxicity: at 91.7 µM (top of the series). The gist of the method:
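In this qHTS cytotoxicity format, glomerulus-derived human mesenchymal kidney cells received compound for 40 hr, then luciferase-based ATP quantitation. Concentration-response data were fitted with the Hill equation.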

The nature of assay [3]: Cellular Toxicity (caspase-3) Jurkat (AID 655).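 Further: cells exposed to compound for 16 h at 37 °C before reading.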 The note with it: Jurkat caspase-3 activation, luminescence; caspase-3 activation: at 92.2 µM (top of the series), DMSO = 0%, tamoxifen = 100%. The gist of the method:
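Jurkat cells (5000/well) in complete medium were treated with compounds for 16 hr at 37 °C, then Caspase-Glo 3/7 luminescence was read after 20 min at room temperature. Data normalized to DMSO (basal) and 100 uM tamoxifen (100%); AC50 from Hill fit.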

A short description of assay [4]: Cell Viability - LYMP1-002 - Assay at 16 hr (AID 948).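 Further: 0% = DMSO alone and full effect = 92 µM tetraoctylammonium bromide.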 The note with it: LYMP1-002 lymphoblastoid cell viability; series mostly up to 92.2 µM. The gist of the method: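 Human lymphoblastoid cells (LYMP1-002), 2500/well, were preincubated 5 hr at 37 C, then exposed to compounds for 16 hr at 37 C in complete medium. Cellular ATP was read by CellTiter-Glo luminescence after 30 min at room temperature; AC50 from Hill fits.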

Assay [5] can be described thus: Cell Viability - LYMP2-003 (AID 965).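 Further: cells exposed to compounds for 24 h before reading; 0% = DMSO only and full effect = 92 µM tetraoctylammonium bromide; nearly all actives have a fitted effect of over 50% in size.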 The note with it: LYMP2-003 lymphoblastoid cell viability; series mostly up to 92.2 µM. The gist of the method:
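Human lymphoblastoid cells (2500/well) were pre-incubated 5 hr at 37 C, then exposed to compounds over a concentration range for 24 hr at 37 C. Intracellular ATP was read by CellTiter-Glo luminescence; AC50 came from Hill-equation fits.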

A short description of assay [6]: Cell Viability - LYMP2-011 (AID 969).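 Further: 0% = DMSO only and full inhibition = 92 µM tetraoctylammonium bromide; nearly all actives have a fitted effect of over 60% in size.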 The note with it: LYMP2-011 lymphoblastoid cells viability; series mostly up to 92.2 µM. The gist of the method: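 In this qHTS cytotoxicity format, compounds are tested across concentrations on human lymphoblastoid cells in complete medium for 24 hours at 37 C. Viability is taken as cellular ATP measured by luciferase luminescence.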

The nature of assay [7]: Cell Viability - LYMP2-013 (AID 970).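 Further: 0% = DMSO only and full inhibition = tetraoctylammonium bromide control; nearly all actives have a fitted effect of over 55% in size.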 The note with it: LYMP2-013 lymphoblastoid cells viability; series mostly up to 92.2 µM. The gist of the method: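 Cytotoxicity is scored as a concentration-dependent drop in intracellular ATP in human lymphoblastoid cells after 24 hr compound exposure at 37 C. ATP is quantified by luciferase luminescence, and AC50 values come from Hill-equation modeling.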

Assay [8] is described as follows: Cell Viability - LYMP2-021 (AID 974).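 Further: compound exposure lasts 24 hours at 37 °C; on the % scale 0 is the no-effect control and ±100 the full control effect; nearly all actives have a fitted effect of over 55% in size.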 The note with it: LYMP2-021 lymphoblastoid cells viability; series mostly up to 92.2 µM. The gist of the method: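 Loss of cellular ATP, measured with a luciferase-based CellTiter-Glo readout, serves as the toxicity signal in human lymphoblastoid cells treated for 24 hours at 37 C. Potency is reported as AC50 from a standard Hill model.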

A short description of assay [9]: Cell Viability - LYMP2-002 (AID 977).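 Further: compound exposure lasted 24 h at 37 °C; plate controls were DMSO only for no effect and 92 µM tetraoctylammonium bromide for full effect.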 The note with it: LYMP2-002 lymphoblastoid cell viability, qHTS; series mostly up to 92.2 µM. The gist of the method: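 In this qHTS viability screen, 2500 human lymphoblastoid cells per well receive compound for 24 hr at 37 C, and luciferase-based ATP luminescence gives the viability signal. Tetraoctylammonium bromide serves as positive control.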

Assay [10] in a line: Cell Viability - LYMP2-008 (AID 980). Further: on the % scale 0 is the no-effect control and ±100 the full control effect; nearly all actives have a fitted effect of over 60% in size. The note with it: LYMP2-008 lymphoblastoid cell viability, qHTS; series mostly up to 92.2 µM. The gist of the method:
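Cells seeded at 2500/well and rested 5 hr at 37 C; compounds added over a concentration range and incubated 24 hr at 37 C; CellTiter-Glo added, 30 min at room temperature; luminescence read and AC50 fitted with Hill model.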

The nature of assay [11]: Cell Viability - LYMP2-012 (AID 982).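 Further: cellular ATP by luciferase luminescence where a drop means cytotoxicity; cells exposed to compound for one day before reading; 0% = DMSO only and full loss = 92 µM tetraoctylammonium bromide; nearly all actives have a fitted effect of over 55% in size.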 The note with it: LYMP2-012 lymphoblastoid cell viability qHTS; series mostly up to 92.2 µM.
The nature of assay [12]: Cell Viability - LYMP2-014 (AID 983).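 Further: plate controls were DMSO only for no effect and 92 µM tetraoctylammonium bromide for full effect; nearly all actives have a fitted effect of over 50% in size.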 The note with it: LYMP2-014 lymphoblastoid cells, viability qHTS; series mostly up to 92.2 µM. The gist of the method: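 Cells are plated at 2500/well and left 5 hr at 37 C. Compounds are added across a concentration range and incubated 24 hr at 37 C in complete medium. CellTiter-Glo is added, and luminescence is read after 30 min at room temperature.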

Assay [13] in a line: Cell Viability - LYMP2-016 (AID 984). Further: on the % scale 0 is the no-effect control and ±100 the full control effect; nearly all actives have a fitted effect of over 55% in size. The note with it: LYMP2-016 lymphoblastoid cell viability, qHTS; series mostly up to 92.2 µM. The gist of the method: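 Human lymphoblastoid cells (LYMP2-016), 2500/well in complete medium, preincubated 5 hr at 37 C, then compound-treated 24 hr at 37 C. Intracellular ATP read by CellTiter-Glo luminescence after 30 min at room temperature; AC50 from Hill-equation concentration-response fits.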

A short description of assay [14]: Cell Viability - LYMP2-020 (AID 986). The note with it: series mostly up to 92.2 µM. The gist of the method: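 Seed 2500 cells per well and incubate 5 hr at 37 C. Add compounds at a concentration series and incubate 24 hr at 37 C. Add CellTiter-Glo, wait 30 min at RT, read luminescence, and fit a Hill curve for AC50.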
Assay [15] is described as follows: Cell Viability - LYMP2-024 (AID 988).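 Further: plate controls were DMSO only for no effect and 92 µM tetraoctylammonium bromide for full effect; nearly all actives have a fitted effect of over 60% in size.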 The note with it: LYMP2-024 lymphoblastoid cell viability; series mostly up to 92.2 µM. The gist of the method: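 qHTS cytotoxicity, human lymphoblastoid line, complete medium; 24 h cpd treatment, 37 C; CellTiter-Glo ATP luminescence readout; tetraoctylammonium bromide positive control; AC50 via Hill fit.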
Assay [16] in a line: Cell Viability - LYMP2-026 (AID 989). Further: on the % scale 0 is the no-effect control and ±100 the full control effect; nearly all actives have a fitted effect of over 50% in size. The note with it: LYMP2-026 lymphoblastoid cell viability, qHTS; series mostly up to 92.2 µM. The gist of the method: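 Cells are seeded at 2500 per well and held 5 hr at 37 C. Compounds are added in concentration series for 24 hr, then CellTiter-Glo reagent is applied and luminescence read.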
A short description of assay [17]: Cell Viability - LYMP1-002 - Assay at 40 hr (AID 994).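 Further: 0% = DMSO only and full inhibition = 92 µM tetraoctylammonium bromide; nearly all actives have a fitted effect of over 60% in size.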 The note with it: LYMP1-002 lymphoblastoid cell viability; series mostly up to 92.2 µM. The gist of the method: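 Cells are plated at 2500 per well and rested 5 hr at 37 C. Compounds are added and incubated 40 hr at 37 C. CellTiter-Glo reagent is added for 30 min at room temperature before luminescence is read.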

Assay [18] can be described thus: qHTS assay for small molecule antagonists of retinoid X receptor alpha signaling (AID 588546; active means well fitted inhibition curve with a large enough effect in the signal ratio, with a control signal flat, not every such curve was filed as active; the % refers to the signal ratio;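 further: cells stimulated with 9-cis-retinoic acid as agonist; on the % scale 0 is the no-effect control and ±100 the full control effect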). The note with it: HEK293T RXRa-UAS-bla, beta-lactamase ratio, antagonist mode; measured here: W530 green channel, cytotoxicity proxy. The gist of the method:
(§1)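 Beta-lactamase reporter inhibition, read as CCF4 fluorescence ratio (ex 405, em 460/530 nm) after 2 h at RT. HEK293T UAS-bla cells, 2500/well, were stimulated with 9-cis-RA at 500 or 100 nM final alongside test compound for 18 h at 37 C.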

Assay [19] concerns the target Retinoic acid receptor RXR-alpha (Homo sapiens) (UniProt P19793). The description is as above. The note with it: HEK293T RXRa-UAS-bla, beta-lactamase ratio, antagonist mode. The gist of the method: as §1
Assay [20] in a line: qHTS assay for environmental chemicals that activate the Aryl hydrocarbon Receptor (AhR) signaling pathway (AID 651777). Further: % of control where 0% means no effect; nearly all actives have a fitted effect of over 15% in size. The note with it: 1A2-DRE human hepatoma cells, luciferase, 24 h; activation: stronger effect = higher value. The gist of the method:
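Induction of CYP1A2 transcription through AhR is detected by luciferase in 1A2-DRE hepatoma cells. Compounds or DMSO act for 24 hr at 37 C before a 30 min One-Glo step at room temperature.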

Several values for one entry are separate records, joined by “and”; a condition that tells them apart may be missing. Identical values can stand only once. Results filed as inconclusive are left out. Activity calls are given as the source filed them. Unless noted, the call rests on the fitted dose curve; in most records, active means well fitted curve in the direction sought with a large enough effect; inconclusive means small, poorly fitted or top-dose-only effect, or another doubt; inactive means no such curve, though single readings can be large; an effect the other way counts as inactive or inconclusive.

Sequence of Retinoic acid receptor RXR-alpha (Homo sapiens) (P19793 whole entry, looked up): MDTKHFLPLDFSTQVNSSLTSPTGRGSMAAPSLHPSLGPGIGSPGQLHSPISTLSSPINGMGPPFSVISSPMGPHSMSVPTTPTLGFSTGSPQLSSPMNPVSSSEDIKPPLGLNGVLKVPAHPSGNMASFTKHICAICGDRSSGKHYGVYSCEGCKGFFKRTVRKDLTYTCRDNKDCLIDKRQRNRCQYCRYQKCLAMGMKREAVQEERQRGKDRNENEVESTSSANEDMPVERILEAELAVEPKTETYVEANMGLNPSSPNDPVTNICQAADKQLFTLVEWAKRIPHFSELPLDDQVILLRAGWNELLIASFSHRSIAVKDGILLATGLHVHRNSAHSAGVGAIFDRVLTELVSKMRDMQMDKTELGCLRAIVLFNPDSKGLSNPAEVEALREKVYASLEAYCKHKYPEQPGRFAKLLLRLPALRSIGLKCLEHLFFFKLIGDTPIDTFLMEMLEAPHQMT

With `COc1cc(-c2ccc(N=C=O)c(OC)c2)ccc1N=C=O`, the Potency in assay [1] was > 92 µM (inactive). Also, the Potency entry in assay [2], in assay [3], in assay [4], in assay [5], in assay [6] and in assay [7] was “inactive” each time. Besides, the Potency result in assay [8], in [9], in assay [10], in assay [11], in assay [12] and in [13] was “inactive” in each case. The Potency result in [14], in assay [15], in assay [16] and in assay [17] was “inactive” each time. Further, the max response in assay [18] is -13.8%; in assay [19], -6.94% (inactive). Also, in [20], the activation is 0.786% (inactive) and 6.25% (inactive).

Regarding `CC(=O)Nc1cccc(C)c1`, the Potency in [1] is > 92 µM (inactive). Further, the Potency result in assay [2], in assay [3], in [4], in assay [5], in assay [6] and in assay [7] was “inactive” each time. Further, the Potency entry in assay [8], in [9], in [10], in assay [11], in [12] and in assay [13] was “inactive” throughout. In addition, the Potency result in assay [14], in [15], in assay [16] and in assay [17] was “inactive” each time. For the same compound, the max response is 1.11% in [18] and 1.56% (inactive) in assay [19]. In addition, the activation in assay [20] was 0.306% (inactive).

Consider `Cc1cccnc1`, for which the Potency in assay [1] was > 92 µM (inactive). The Potency entry in [2], in [3], in [4], in assay [5], in assay [6] and in assay [7] was “inactive” in each case. Further, the Potency entry in assay [8], in assay [9], in [10], in [11], in assay [12] and in [13] was “inactive” each time. For the same compound, the Potency entry in [14], in assay [15], in [16] and in assay [17] was “inactive” in each case. For the same compound, the max response in assay [18] is -1.12%; in assay [19], 7.72% (inactive). For the same compound, the activation in [20] was 0.348% (inactive).

In the case of `Nc1ccc(-c2ccc(N)c(O)c2)cc1O`, the Potency in [1] was > 92 µM (inactive). Moreover, the Potency result in assay [2], in [4], in [7], in [9], in [10] and in [12] was “inactive” each time. The Potency entry in assay [13], in [14], in assay [16] and in [17] was “inactive” in each case. Moreover, the values for the max response in assay [18] and in assay [19] were -41.6% and -12% (inactive), respectively. Also, the activation in assay [20] is -0.254% (inactive).

On to `CC(=O)CC(=O)Nc1ccccc1`, for which the Potency in [1] is > 92 µM (inactive). Further, the Potency entry in assay [2], in assay [3], in assay [4], in assay [5], in assay [6] and in assay [7] was “inactive” each time. In addition, the Potency entry in assay [8], in assay [9], in assay [10], in [11], in assay [12] and in assay [13] was “inactive” each time. Besides, the Potency result in assay [14], in [16] and in assay [17] was “inactive” throughout. In addition, the max response was 10.1% and 20.6% in [18]; -1.7% (inactive) and -15.3% (inactive) in assay [19]. Besides, the activation in assay [20] was 1.24% (inactive) and 1.64% (inactive).

Regarding `Oc1cc(Cl)cc(Cl)c1Cl`, the Potency in assay [1] is > 92 µM (inactive). Besides, the Potency entry in assay [2], in [3], in [4], in [5], in assay [6] and in [7] was “inactive” in each case. In addition, the Potency result in assay [9], in [10], in [11], in [12], in assay [13] and in [16] was “inactive” each time. The Potency entry in [17] was “inactive”. In assay [20], the activation is 2.22% (inactive).
